Consider 16 compounds from PubChem BioAssay (Tox21).

Each structure is given as a SMILES string. Values without a mark were called inactive. Results filed as inconclusive are left out. Active and inactive are the calls of the source. Calls follow the shape of the dose curve; as a rule, active = well fitted curve in the direction sought with a large enough effect in the repeat runs; inconclusive = weak or mixed curves; inactive = no such curve, though single readings can be large; an effect the other way counts as inactive or inconclusive.

Assay [1] can be described thus: Caspase-3/7 induction in HepG2 cells by small molecules, qHTS assay (AID 1346978). Also: nearly all actives have a fitted effect of over 15% in size. The essentials:
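Wild-type HepG2 cells, 2,000/well, settled 5 hr at 37 C and 5% CO2, then compound-treated for 17 hr; caspase-3/7 activity read by luminescent Caspase-Glo 3/7 after 30 min at room temperature.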
In general terms: In qHTS, concentration-response curves come from the screen itself.

Assay [2] is described as follows: Caspase-3/7 induction in CHO-K1 cells by small molecules, qHTS cell viability counter screen (AID 1346979). Also: nearly all actives have a fitted effect of over 35% in size. In a few lines: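 Cells (CHO-K1, wild type) are plated at 1,500 per well and incubated 5hr. Test compounds in DMSO are then pinned in, followed by 16hr at 37C and 5% CO2. Viability is read by CellTiter-Fluor fluorescence after 1hr.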
A short description of assay [3]: Caspase-3/7 induction in CHO-K1 cells by small molecules, qHTS assay (AID 1346980). Also: nearly all actives have a fitted effect of over 15% in size. The essentials: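 Wild-type CHO-K1 cells exposed to compounds for 17hr at 37 C, 5% CO2. Caspase-3/7 activity then measured by Caspase-Glo 3/7 luminescence after 30min at room temperature.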
Assay [4] can be described thus: Caspase-3/7 induction in HepG2 cells by small molecules, qHTS cell viability counter screen (AID 1346981). Also: series mostly up to about 92 µM; nearly all actives have a fitted effect of over 30% in size. In a few lines:
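In this quantitative HTS counter screen, compounds delivered in DMSO were left on unmodified HepG2 cells for 16 hr at 37 C. Viability was then determined fluorometrically with CellTiter-Fluor, in parallel with caspase-3/7 induction in the same wells.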

Assay [5] addresses Nuclear receptor subfamily 1 group I member 2 (Homo sapiens) (UniProt O75469). As to the kind of experiment: Human pregnane X receptor (PXR) small molecule agonists, qHTS assay (AID 1346982). Also: nearly all actives have a fitted effect of over 35% in size. Also: potency is read from the fitted curve at half-maximal effect. In a few lines: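 Reporter HepG2 cells expressing PXR-Luc are cultured in charcoal-stripped FBS (5%), treated with compounds for 24 hr at 37 C, and assayed by ONE-Glo luminescence after 30 min at room temperature.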

Assay [6] concerns the target Cytochrome P450 2C19 (Homo sapiens) (UniProt P33261). The assay can be described thus: Cytochrome P450 Family 2 Subfamily C Member 19 (CYP2C19) small molecule antagonists: luciferase reporter qHTS assay (AID 1671197). Also: nearly all actives have a fitted effect of over 65% in size. Also: potency is read from the fitted curve at half-maximal effect. The essentials: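 Luminescent readout of CYP2C19 activity: luciferin product detected 20 min after adding detection reagent. Before that, compound and enzyme-substrate mix preincubated 10 min at room temperature; NADPH-regenerating system started a 1 h, 37C reaction. Ketoconazole as positive control.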
On the technique in general: A reporter such as luciferase makes a cellular process visible.

In assay [7] the target is Cytochrome P450 2C9 (Homo sapiens) (UniProt P11712). The assay can be described thus: Cytochrome P450 Family 2 Subfamily C Member 9 (CYP2C9) small molecule antagonists: luciferase reporter qHTS assay (AID 1671198). Also: nearly all actives have a fitted effect of over 50% in size. Also: potency is read from the fitted curve at half-maximal effect. In a few lines: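 P450-Glo proluciferin substrate with CYP2C9 enzyme; 10 min RT preincubation, then NADPH regeneration 1 h at 37C; luciferin detection reagent 20 min RT, luminescence in relative luminescence units.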
Cytochrome P450 2C9 (Homo sapiens), sequence (P11712 whole entry, looked up): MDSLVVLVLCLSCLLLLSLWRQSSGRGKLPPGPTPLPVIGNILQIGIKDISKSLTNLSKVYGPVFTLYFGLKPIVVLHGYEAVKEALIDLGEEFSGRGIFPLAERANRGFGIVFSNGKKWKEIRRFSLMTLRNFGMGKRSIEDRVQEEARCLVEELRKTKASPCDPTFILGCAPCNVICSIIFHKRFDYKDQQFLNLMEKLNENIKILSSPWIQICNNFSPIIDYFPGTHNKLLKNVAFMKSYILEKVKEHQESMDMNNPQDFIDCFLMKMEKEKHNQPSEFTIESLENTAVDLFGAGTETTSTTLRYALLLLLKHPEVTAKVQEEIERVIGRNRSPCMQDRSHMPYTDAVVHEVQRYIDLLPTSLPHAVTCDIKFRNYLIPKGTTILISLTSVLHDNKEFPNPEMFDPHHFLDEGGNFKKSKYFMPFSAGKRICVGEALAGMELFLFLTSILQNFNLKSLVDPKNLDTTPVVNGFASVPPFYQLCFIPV

The target in assay [8] is Voltage-gated inwardly rectifying potassium channel KCNH2 (Homo sapiens) (UniProt Q12809). The assay can be described thus: Human Ether-a-go-go-Related Gene (hERG) channel small molecule antagonists: fluorescence cell-based qHTS assay (AID 1671200). Also: nearly all actives have a fitted effect of over 50% in size. Also: potency is read from the fitted curve at half-maximal effect. In a few lines:
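Channel function was assessed by thallium flux. Cells seeded the previous day and kept at 37 C took up FluxOR II dye over 1 h in the dark at room temperature, then sat another 10 min before stimulation.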
In general terms: Block of hERG is tested as a sign of cardiac risk.

The target of assay [9] is Cytochrome P450 3A4 (Homo sapiens) (UniProt P08684). As to the kind of experiment: Cytochrome P450 Family 3 Subfamily A Member 4 (CYP3A4) small molecule antagonists: luciferase reporter qHTS assay (AID 1671201). Also: nearly all actives have a fitted effect of over 50% in size. Also: potency is read from the fitted curve at half-maximal effect. In a few lines: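 Compounds in DMSO were pin-transferred onto CYP3A4 enzyme-substrate mix and held 10 min at room temperature. NADPH regenerating solution started the reaction for 1 h; luciferin detection reagent stopped it, and luminescence was read after 20 min.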
Cytochrome P450 3A4 (Homo sapiens), sequence (P08684 whole entry, looked up): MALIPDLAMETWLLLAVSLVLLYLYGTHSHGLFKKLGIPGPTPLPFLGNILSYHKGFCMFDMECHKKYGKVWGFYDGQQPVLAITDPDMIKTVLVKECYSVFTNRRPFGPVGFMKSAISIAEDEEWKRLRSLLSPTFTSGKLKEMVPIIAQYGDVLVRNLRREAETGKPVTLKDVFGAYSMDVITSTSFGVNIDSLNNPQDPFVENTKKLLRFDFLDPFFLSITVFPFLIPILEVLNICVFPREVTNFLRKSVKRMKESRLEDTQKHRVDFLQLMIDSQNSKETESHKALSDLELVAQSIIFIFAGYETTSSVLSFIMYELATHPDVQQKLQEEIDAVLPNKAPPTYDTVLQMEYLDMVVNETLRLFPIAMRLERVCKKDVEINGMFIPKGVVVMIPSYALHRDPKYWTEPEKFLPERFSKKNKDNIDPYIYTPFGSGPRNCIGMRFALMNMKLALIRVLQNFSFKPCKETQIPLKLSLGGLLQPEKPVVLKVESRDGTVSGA

The target of assay [10] is Cytochrome P450 1A2 (Homo sapiens) (UniProt P05177). As to the kind of experiment: Cytochrome P450 Family 1 Subfamily A Member 2 (CYP1A2) small molecule antagonists: luciferase reporter qHTS assay (AID 1671199). Also: nearly all actives have a fitted effect of over 50% in size. Also: potency is read from the fitted curve at half-maximal effect. In a few lines:
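Steps: enzyme-substrate mix dispensed; test compounds and furafylline control pinned in; 10 min room temperature; NADPH regeneration solution added, 1 h; reaction stopped with luciferin detection reagent; luminescence read after 20 min.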

The target in assay [11] is Nuclear receptor subfamily 1 group I member 2 (Rattus norvegicus) (UniProt Q9R1A7). As to the kind of experiment: Rat pregnane X receptor (rPXR) activation by small molecules, qHTS assay (AID 1346983). Also: nearly all actives have a fitted effect of over 20% in size. The settings on record: rPXR luciferase reporter cells, One-Glo luminescence, 24 h; max activation: stronger effect = higher value. In a few lines: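 Cell-based rPXR activation assay: rPXR cells, 2,000 per well, rested 5hr at 37 C, then exposed to compounds in DMSO for 24 hr at 37 C. Luciferase activity read by One-Glo luminescence after 30 min at room temperature.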
Nuclear receptor subfamily 1 group I member 2 (Rattus norvegicus), sequence (Q9R1A7 whole entry, looked up): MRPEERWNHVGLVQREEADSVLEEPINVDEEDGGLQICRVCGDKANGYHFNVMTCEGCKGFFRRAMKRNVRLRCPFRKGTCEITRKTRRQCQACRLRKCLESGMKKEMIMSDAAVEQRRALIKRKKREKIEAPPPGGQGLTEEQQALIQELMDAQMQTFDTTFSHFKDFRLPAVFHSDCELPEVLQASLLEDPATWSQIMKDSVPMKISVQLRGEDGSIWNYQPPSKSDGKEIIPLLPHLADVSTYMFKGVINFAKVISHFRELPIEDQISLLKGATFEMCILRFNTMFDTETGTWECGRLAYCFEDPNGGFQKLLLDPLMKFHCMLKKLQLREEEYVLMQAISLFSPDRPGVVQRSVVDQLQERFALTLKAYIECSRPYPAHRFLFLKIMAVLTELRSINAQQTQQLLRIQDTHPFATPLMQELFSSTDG

In assay [12] the target is Nuclear receptor subfamily 1 group I member 2 (Homo sapiens) (UniProt O75469). The assay can be described thus: CYP3A4 induction through human pregnane X receptor (PXR) by small molecules, qHTS assay (AID 1346984). Also: nearly all actives have a fitted effect of over 40% in size. The essentials: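 Induction measured in HepG2-based DPX-2 cells co-expressing human PXR and a CYP3A4 promoter-driven luciferase. After a 24-hour compound exposure, cells received CYP3A4 luciferin substrate at 3uM final for 3 hours, and light output was then recorded.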
Nuclear receptor subfamily 1 group I member 2 (Homo sapiens), sequence (O75469 whole entry, looked up): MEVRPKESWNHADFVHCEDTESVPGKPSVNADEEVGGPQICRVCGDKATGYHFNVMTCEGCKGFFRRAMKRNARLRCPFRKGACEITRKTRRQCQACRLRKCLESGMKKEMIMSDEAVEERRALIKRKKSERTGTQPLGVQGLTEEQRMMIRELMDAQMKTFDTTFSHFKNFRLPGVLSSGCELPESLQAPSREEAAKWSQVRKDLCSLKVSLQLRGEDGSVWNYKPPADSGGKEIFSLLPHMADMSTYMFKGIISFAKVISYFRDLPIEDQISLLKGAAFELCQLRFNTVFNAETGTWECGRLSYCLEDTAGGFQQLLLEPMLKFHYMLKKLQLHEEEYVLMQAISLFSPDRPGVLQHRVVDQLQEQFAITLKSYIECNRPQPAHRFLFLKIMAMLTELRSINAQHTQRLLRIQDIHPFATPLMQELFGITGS

Assay [13] has the same target. The assay can be described thus: Human pregnane X receptor (PXR) activation by small molecules, qHTS assay (AID 1346985). Also: nearly all actives have a fitted effect of over 40% in size. In a few lines:
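DPX-2 cells (HepG2 co-transfected with a PXR response element and a CYP3A4-promoter luciferase construct) were seeded at 2,000 per well, rested 5 hr at 37C, then exposed to DMSO-dissolved compounds for 24 hr. Activation was read as luciferase luminescence.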

Assay [14] has as its target Cytochrome P450 2D6 (Homo sapiens) (UniProt P10635). The assay can be described thus: Cytochrome P450 Family 2 Subfamily D Member 6 (CYP2D6) small molecule antagonists: luciferase reporter qHTS assay (AID 1671196). Also: nearly all actives have a fitted effect of over 50% in size. Also: potency is read from the fitted curve at half-maximal effect. In a few lines:
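Test chemicals meet CYP2D6 plus proluciferin substrate (10 min, RT); NADPH regenerating solution then drives turnover for 1 h. Detection reagent halts the reaction; luminescence measured after 20 min.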
% is scaled to controls: 0 for no effect and ±100 for the full control effect.

Cytochrome P450 2D6 (Homo sapiens), sequence (P10635 whole entry, looked up): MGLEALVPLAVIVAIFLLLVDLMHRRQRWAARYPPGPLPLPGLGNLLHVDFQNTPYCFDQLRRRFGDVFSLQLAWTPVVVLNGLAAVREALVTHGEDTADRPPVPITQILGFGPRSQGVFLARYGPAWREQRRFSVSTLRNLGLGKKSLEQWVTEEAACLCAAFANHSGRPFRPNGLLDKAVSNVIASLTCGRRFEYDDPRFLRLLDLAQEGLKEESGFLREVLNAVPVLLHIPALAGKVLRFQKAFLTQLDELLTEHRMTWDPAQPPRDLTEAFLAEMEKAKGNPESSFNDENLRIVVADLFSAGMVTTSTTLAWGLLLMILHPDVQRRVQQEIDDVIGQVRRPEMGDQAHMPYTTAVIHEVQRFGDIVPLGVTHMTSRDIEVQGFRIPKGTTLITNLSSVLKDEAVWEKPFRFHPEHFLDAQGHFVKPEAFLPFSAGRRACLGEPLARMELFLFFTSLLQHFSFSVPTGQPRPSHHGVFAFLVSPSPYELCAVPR
Cytochrome P450 1A2 (Homo sapiens), sequence (P05177 whole entry, looked up): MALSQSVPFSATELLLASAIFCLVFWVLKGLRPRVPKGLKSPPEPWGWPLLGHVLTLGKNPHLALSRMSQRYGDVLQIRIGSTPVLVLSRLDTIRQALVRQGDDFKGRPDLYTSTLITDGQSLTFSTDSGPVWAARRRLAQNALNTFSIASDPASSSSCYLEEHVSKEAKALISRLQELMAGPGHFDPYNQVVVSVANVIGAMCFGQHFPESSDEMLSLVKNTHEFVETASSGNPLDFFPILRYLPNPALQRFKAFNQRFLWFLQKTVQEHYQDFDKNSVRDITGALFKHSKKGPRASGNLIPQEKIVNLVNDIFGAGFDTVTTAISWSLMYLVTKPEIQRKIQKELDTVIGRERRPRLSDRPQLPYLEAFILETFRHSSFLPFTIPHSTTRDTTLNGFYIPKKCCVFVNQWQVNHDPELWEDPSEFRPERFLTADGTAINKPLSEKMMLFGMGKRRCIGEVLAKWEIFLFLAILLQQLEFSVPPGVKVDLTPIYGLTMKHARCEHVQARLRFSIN
Voltage-gated inwardly rectifying potassium channel KCNH2 (Homo sapiens), sequence (Q12809 whole entry, looked up): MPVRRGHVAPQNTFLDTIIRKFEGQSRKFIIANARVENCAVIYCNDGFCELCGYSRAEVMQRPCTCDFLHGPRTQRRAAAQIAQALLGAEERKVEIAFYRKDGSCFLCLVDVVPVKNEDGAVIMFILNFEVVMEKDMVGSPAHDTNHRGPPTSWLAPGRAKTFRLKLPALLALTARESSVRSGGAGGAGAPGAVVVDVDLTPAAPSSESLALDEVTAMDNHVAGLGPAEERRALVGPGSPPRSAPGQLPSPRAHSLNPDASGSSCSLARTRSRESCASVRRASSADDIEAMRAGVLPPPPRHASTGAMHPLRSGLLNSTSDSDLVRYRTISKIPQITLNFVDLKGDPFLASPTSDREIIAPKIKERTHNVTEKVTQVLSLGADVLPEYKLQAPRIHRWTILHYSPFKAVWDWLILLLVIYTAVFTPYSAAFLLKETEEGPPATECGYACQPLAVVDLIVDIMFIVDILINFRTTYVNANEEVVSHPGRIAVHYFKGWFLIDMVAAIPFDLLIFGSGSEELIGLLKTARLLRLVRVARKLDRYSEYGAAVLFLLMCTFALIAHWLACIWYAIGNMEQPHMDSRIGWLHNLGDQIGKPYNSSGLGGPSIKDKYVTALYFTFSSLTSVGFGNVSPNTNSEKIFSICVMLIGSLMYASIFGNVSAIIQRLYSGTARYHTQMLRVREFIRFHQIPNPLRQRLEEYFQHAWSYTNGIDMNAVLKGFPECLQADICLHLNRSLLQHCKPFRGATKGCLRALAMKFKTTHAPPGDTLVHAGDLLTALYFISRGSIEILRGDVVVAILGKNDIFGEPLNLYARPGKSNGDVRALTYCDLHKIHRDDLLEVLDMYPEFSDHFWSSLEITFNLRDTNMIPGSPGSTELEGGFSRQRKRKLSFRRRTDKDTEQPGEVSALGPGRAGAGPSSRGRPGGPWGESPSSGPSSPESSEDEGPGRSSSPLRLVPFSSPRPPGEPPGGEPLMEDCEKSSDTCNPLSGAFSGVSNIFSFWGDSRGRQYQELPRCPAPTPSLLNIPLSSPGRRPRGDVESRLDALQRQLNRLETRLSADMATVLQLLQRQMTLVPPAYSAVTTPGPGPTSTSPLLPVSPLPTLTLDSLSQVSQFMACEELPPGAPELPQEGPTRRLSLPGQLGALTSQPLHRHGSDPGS
Cytochrome P450 2C19 (Homo sapiens), sequence (P33261 whole entry, looked up): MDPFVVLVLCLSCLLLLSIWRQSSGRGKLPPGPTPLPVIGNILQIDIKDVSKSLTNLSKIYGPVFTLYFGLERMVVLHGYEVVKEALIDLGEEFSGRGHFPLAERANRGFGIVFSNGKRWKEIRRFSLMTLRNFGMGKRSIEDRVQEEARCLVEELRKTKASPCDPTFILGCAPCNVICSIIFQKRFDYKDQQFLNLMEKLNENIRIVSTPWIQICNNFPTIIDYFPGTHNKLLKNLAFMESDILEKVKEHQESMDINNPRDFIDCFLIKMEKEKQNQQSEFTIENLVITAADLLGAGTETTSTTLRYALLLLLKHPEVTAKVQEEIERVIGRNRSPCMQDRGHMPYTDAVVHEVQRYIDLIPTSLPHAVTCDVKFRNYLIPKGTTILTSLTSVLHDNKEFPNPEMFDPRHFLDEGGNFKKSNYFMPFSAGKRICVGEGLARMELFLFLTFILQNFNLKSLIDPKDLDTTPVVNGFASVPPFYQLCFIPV

With `CCCCC1CCC(=O)O1` (stereo not drawn), the Potency entry in assay [1], in [2], in [4], in assay [5], in assay [6] and in [7] was “inactive” in each case. Besides, the Potency entry in assay [8] and in [9] was “inactive” in each case. The outcome in assay [3] was inactive.
`CNCCC(Oc1ccccc1OC)c1ccccc1` (stereo not drawn): the Potency entry in assay [1], in assay [2], in assay [4], in assay [6] and in assay [7] was “inactive” throughout. Further, in assay [3], the compound was classed as inactive. For the same compound, the Potency in [8] was 8.49 µM (active).
For the compound `Cc1c[nH]c(=S)[nH]c1=O`, the Potency entry in assay [1], in assay [2], in [4], in [5], in [8] and in [9] was “inactive” each time. The compound was classed as inactive in assay [3]. Besides, the Potency is 79.9 µM (active) in [6] and 63.5 µM (active) in [10].
`O=C(O)c1cccc(Cl)c1Cl`: the Potency entry in assay [1], in assay [2], in assay [4], in assay [5], in [6] and in [7] was “inactive” in each case. Besides, the Potency result in assay [8] and in [9] was “inactive” throughout. Further, the compound was classed as inactive in assay [3].
For `CCN[C@H]1CN(CCCOC)S(=O)(=O)c2sc(S(N)(=O)=O)cc21`, the Potency result in [1], in assay [2], in [4], in assay [12], in assay [13] and in [7] was “inactive” throughout. The Potency entry in assay [10], in assay [8] and in assay [9] was “inactive” in each case. The compound was classed as inactive in assay [3]. In addition, the max activation in [11] is -3.62%.
Turning to `NCCCN1CCN(CCCN)CC1`, the Potency result in [1], in [2], in assay [4], in [5], in assay [6] and in [7] was “inactive” each time. For the same compound, the Potency result in assay [8] and in [9] was “inactive” in each case. For the same compound, in assay [3], the outcome was inactive.
Turning to `CCCCCCCCCC/C=C/C#N`, the Potency result in [1], in [2], in assay [4], in assay [5], in [6] and in assay [7] was “inactive” in each case. Also, the Potency result in assay [8] and in assay [9] was “inactive” each time. For the same compound, the compound was classed as inactive in assay [3].
Turning to `C=O`, the Potency result in assay [1], in assay [2], in [4] and in assay [8] was “inactive” in each case. Further, in [3], the compound was classed as inactive. The max activation in assay [11] is -2.05%.
For the compound `C=CC1CO1` (stereo not drawn), the Potency entry in assay [1], in [2], in [4], in assay [5], in assay [6] and in [7] was “inactive” each time. Moreover, the Potency entry in assay [8] and in assay [9] was “inactive” throughout. In addition, the compound was classed as inactive in [3].
`CC(C)(C)c1ccc(OC(=O)c2ccccc2O)cc1`: the Potency result in assay [1], in assay [2], in assay [4], in assay [14], in assay [6] and in [8] was “inactive” in each case. The Potency entry in [9] was “inactive”. The call in assay [3] was inactive. Moreover, the Potency is 31.7 µM (active) in assay [7] and 39.9 µM (active) in assay [10].
As for `O=C1CCN(c2ccccc2)N1`, the Potency entry in [1], in assay [2], in [4] and in assay [8] was “inactive” each time. Also, in assay [3], the call was inactive. In addition, the Potency was 35.7 µM (active) in assay [14]; 80 µM (active) in [6]; 8 µM (active) in assay [7]; 35.7 µM (active) in [10]; 35.7 µM (active) in [9].
As for `CC(C)NCC(O)COc1ccc(CCOCC2CC2)cc1` (stereo not drawn), the Potency entry in [1], in [2], in assay [4] and in assay [8] was “inactive” in each case. In addition, in [3], the compound was called inactive.
For the compound `Cc1cc2nc(N)sc2cc1C`, the Potency entry in assay [1], in assay [2] and in assay [8] was “inactive” in each case. Further, the call in assay [3] was inactive. In addition, the Potency was 27.6 µM (active) in assay [5]; 32 µM (active) in [14]; 28.5 µM (active) in assay [6]; 35.9 µM (active) in [7]; 1.14 µM (active) in assay [10]; 25.4 µM (active) in assay [9].
`COC(=O)c1ccc(OC)cc1`: the Potency entry in assay [1], in assay [2], in [5], in assay [14], in assay [6] and in assay [7] was “inactive” in each case. In addition, the Potency result in assay [8] and in assay [9] was “inactive” in each case. In addition, the outcome in assay [3] was inactive. For the same compound, in [10], the Potency is 35.6 µM (active).
Consider `NC/C=C/C(=O)O`, for which the Potency entry in [1], in assay [2], in assay [5], in [12], in assay [13] and in [14] was “inactive” throughout. In addition, the Potency entry in [6], in assay [7], in assay [10], in [8] and in [9] was “inactive” in each case. Besides, in assay [3], the call was inactive. Further, in assay [11], the max activation was -4.44%.
With `CCOC(=O)C(Br)c1ccccc1` (stereo not drawn), the Potency result in assay [1], in [2], in assay [14], in assay [8] and in assay [9] was “inactive” in each case. For the same compound, the outcome in [3] was inactive. Further, in [7], the Potency is 79.6 µM (active).
